mIDH1 inhibitor – blocks human mutant IDH1 R132H enzyme; hit rate 0.093% among 390,000; IDH1-R132H enzyme, NADPH consumption, diaphorase/resazurin fluorescence; O75874; Potency, µM (top dose mostly 76.6 µM), inactives show at the highest dose activity change, negative = inhibition, actives largely listed as inhibitors; also: % is scaled to controls: 0 for no effect and ±100 for the full control effect; nearly all actives have a fitted effect of over 65% in size
Target sequence (O75874 whole entry R132H, stated change not applied): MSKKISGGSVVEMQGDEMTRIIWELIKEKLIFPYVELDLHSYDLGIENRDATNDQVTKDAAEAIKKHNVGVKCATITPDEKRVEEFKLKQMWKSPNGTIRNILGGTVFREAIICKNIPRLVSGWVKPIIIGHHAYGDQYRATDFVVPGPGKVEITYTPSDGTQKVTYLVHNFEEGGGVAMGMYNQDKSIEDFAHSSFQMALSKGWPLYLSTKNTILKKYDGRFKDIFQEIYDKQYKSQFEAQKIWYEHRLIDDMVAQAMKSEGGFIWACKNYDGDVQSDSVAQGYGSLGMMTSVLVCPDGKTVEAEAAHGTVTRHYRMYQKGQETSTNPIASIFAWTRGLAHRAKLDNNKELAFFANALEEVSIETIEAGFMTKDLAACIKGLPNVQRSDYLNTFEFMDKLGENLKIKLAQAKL
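IDH1-R132H (0.5 ug/mL) preincubated 30 min with compound, then NADPH (0.016 mM) and alpha-KG (2 mM) added; 80 min at RT, pH 7.5. Remaining NADPH coupled via diaphorase/resazurin to fluorescence (540/590 nm); concentration-response curves normalized to no-enzyme control.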
A549 tox – kills or reduces viability of A549 cells in Nrf2 counter-screen. A549 ARE-Fluc cells, CellTiter-Fluor viability, 18-24 h. Potency, µM (top dose mostly 46 µM), for inactives: at the highest dose activity change, negative = cytotoxicity, most hits filed as inhibitors. hit rate 0.16% among 390,000; also: % is scaled to controls: 0 for no effect and ±100 for the full control effect
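Cytotoxicity counterscreen: CellTiter-Fluor fluorescence was measured in A549 ARE_Fluc cells after 18-24 h of compound exposure in a concentration series. The subsequent BugLite luminescent read reports ARE-luciferase activity.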
Nrf2 inh – blocks Nrf2 signaling | Potency, µM (titrated, usually from 46 µM), without a hit: at the highest dose activity change, negative = inhibition, usual class: inhibitors | hit rate 2.1% among 360,000 | A549 ARE-Fluc reporter, luciferase luminescence, 18-24 h; also: % is scaled to controls: 0 for no effect and ±100 for the full control effect; nearly all actives have a fitted effect of over 60% in size
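Nrf2 function is reported as luminescence of an ARE-controlled luciferase in A549 cells. Compounds were tested at several concentrations, and a CellTiter-Fluor read on the same wells flagged cytotoxicity.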
Nrf2 activator – activates Nrf2 signaling | AREc32 ARE-luciferase reporter (MCF7-derived line), luminescence, 24 h | Potency, µM (top dose mostly 46.1 µM), inactives show at the top dose activation, most hits filed as activators | hit rate 0.31% among 410,000; also: % of control where 0% means no effect; nearly all actives have a fitted effect of over 65% in size
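For detection, Steady-Glo was added and plates sat 30 min at RT; before that, AREc32_Fluc cells grown overnight in OPTI-MEM/5% FBS had been treated with 23 nL compound for 24 hr at 37 deg C.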
ELG1 DNA repair – inhibitors of ELG1-dependent DNA repair in HEK293T cells. HEK293T ELG1-luciferase reporter, luminescence, 16 h; DNA damage induced by 5-fluorouridine. Potency, µM (titrated, usually from 46.1 µM), for the others: top-dose activity change, negative = inhibition, most hits filed as inhibitors. hit rate 2.3% among 330,000; also: % is scaled to controls: 0 for no effect and ±100 for the full control effect; nearly all actives have a fitted effect of over 55% in size
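DMSO vehicle served as the neutral condition. Each well held 2,000 cells given 5-fluorouridine plus compound; after 16 hr at 37 °C/5% CO2, ONE-Glo was added and luciferase measured 30 min later.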
* = called active by the depositor. This is a sample that favours compounds with a hit; in the whole collection about 3.8% have one here. Calls follow the shape of the dose curve; as a rule, active = well fitted curve in the direction sought with a large enough effect; inconclusive = small, poorly fitted or top-dose-only effect, or another doubt; inactive = no such curve, though single readings can be large; an effect the other way counts as inactive or inconclusive. Potency is read from the fitted curve at half-maximal effect.

Screening Cc1c(C)c2c(OCC(=O)NCC(=O)NCC(=O)O)cc3c(c2oc1=O)CCC(C)(C)O3 returned mIDH1 inhibitor 14.8%, A549 tox 6.5%, Nrf2 inh 13.4%, Nrf2 activator 0.3% and ELG1 DNA repair 0.6%.
Cc1ccc(S(=O)(=O)N[C@@H](Cc2ccccc2)C(=O)CCl)cc1 was read as mIDH1 inhibitor -12.9%, A549 tox -10.1%, Nrf2 inh 18.4µM*, Nrf2 activator 6.2% and ELG1 DNA repair 16.4µM*.
Screening COC(=O)c1sccc1NC(=O)c1ccc(Br)o1 returned mIDH1 inhibitor -0.5%, A549 tox 0.3%, Nrf2 inh 27.3%, Nrf2 activator 5.62µM* and ELG1 DNA repair -10.6%.
O=C(Nc1ccc2c(c1)OCCO2)C(C1CC1)N1CCN(c2ccc(C(F)(F)F)cn2)CC1 (stereo not given) was read as Nrf2 activator 4.7%.
`COc1cc(NS(=O)(=O)c2cc(C(=O)NCCc3ccccn3)ccc2OC)cc(OC)c1` gave mIDH1 inhibitor -4.0%, A549 tox 14.6%, Nrf2 inh -1.7%, Nrf2 activator -0.2% and ELG1 DNA repair -10.9%.
`CC1CN(C(=O)N2CCC(C(=O)N3CCN(c4ccccc4)CC3)CC2)c2cc(Cl)ccc2O1` (stereo not given) gave mIDH1 inhibitor 0.8%, A549 tox -2.0%, Nrf2 inh 9.5% and Nrf2 activator 4.2%.
O=C(Oc1ccccc1N1C(=O)C2CCCCC2C1=O)c1ccccc1F (stereo not given) was read as mIDH1 inhibitor 0.0%, A549 tox -6.9%, Nrf2 inh -1.2%, Nrf2 activator 5.4% and ELG1 DNA repair 18.6%.
Cc1ccc(NC(=O)c2cc(C(=O)c3cc(Cl)ccc3O)cn(-c3ccc(C)cc3)c2=O)cc1 was read as mIDH1 inhibitor 2.2%, A549 tox 0.0%, Nrf2 inh -3.6%, Nrf2 activator 0.0% and ELG1 DNA repair 25.9µM*.
For CCOc1ccc2nc(NC(=O)CSc3nc4c(c(=O)n(C)c(=O)n4C)n3C(C)C)sc2c1 the results were mIDH1 inhibitor -0.6%, A549 tox 1.8%, Nrf2 inh -24.6%, Nrf2 activator 4.0% and ELG1 DNA repair 9.2µM*.
CCCC(=O)OCCNc1cc(SCc2ccco2)c2nonc2c1[N+](=O)[O-] was read as mIDH1 inhibitor 1.8%, A549 tox inconclusive, Nrf2 inh -10.0%, Nrf2 activator inconclusive and ELG1 DNA repair -0.8%.
Cc1cc(C)n(-c2ccc3cccc(NS(C)(=O)=O)c3n2)n1 was read as mIDH1 inhibitor 2.7%, A549 tox -10.4%, Nrf2 inh 5.17µM*, Nrf2 activator -0.4% and ELG1 DNA repair -12.5%.
For COc1ccc(N(C)S(=O)(=O)c2cccc(C(=O)Nc3nc(C)c(C(C)=O)s3)c2)cc1 the results were mIDH1 inhibitor 2.4%, A549 tox 2.3%, Nrf2 inh -23.2%, Nrf2 activator -0.2% and ELG1 DNA repair 10.3µM*.
CCOC(=O)C1CCCN(C(=O)c2ccc3c(c2)sc2nc(-c4cccc(OC)c4)cn23)C1 (stereo not given) was read as mIDH1 inhibitor 5.7%, A549 tox -6.9%, Nrf2 inh 16.4µM* and Nrf2 activator 4.0%.
Screening COc1ccc2[nH]c3c(N4CC(C)OC(C)C4)ncnc3c2c1 (stereo not given) returned mIDH1 inhibitor 14.2%, A549 tox -3.7%, Nrf2 inh -17.8%, Nrf2 activator 4.0% and ELG1 DNA repair inconclusive.
Screening CCOc1ccccc1Nc1nc(-c2sc(NC(=O)c3ccco3)nc2C)cs1 returned mIDH1 inhibitor 0.3%, A549 tox -14.9%, Nrf2 inh inconclusive, Nrf2 activator 3.7% and ELG1 DNA repair inconclusive.
`Cc1ccc(NC(=O)c2ccc(Cl)c(S(=O)(=O)N3CCCCC3)c2)nc1` gave mIDH1 inhibitor -4.3%, A549 tox -6.8%, Nrf2 inh 20.6µM*, Nrf2 activator -1.1% and ELG1 DNA repair 0.0%.
For Cc1ccc(OCCSc2nc3ccccc3n2CC(=O)N2CCOCC2)cc1 the results were mIDH1 inhibitor 4.2%, A549 tox -0.4%, Nrf2 inh 18.4µM* and Nrf2 activator 3.2%.
Screening Cc1ccc(/C(=N\O)c2oc3c(C)c4oc(=O)cc(C)c4cc3c2C)cc1 returned mIDH1 inhibitor -5.1%, A549 tox inconclusive, Nrf2 inh 23.1µM*, Nrf2 activator 0.0% and ELG1 DNA repair 20.6µM*.
Screening Cc1ccc(Cl)cc1N1CCN(C(=O)CCCCCn2c(=O)[nH]c3ccccc3c2=O)CC1 returned mIDH1 inhibitor inconclusive, A549 tox inconclusive and Nrf2 activator 0.5%.
Screening Cc1c(OC(C)C(=O)NCC(O)c2ccccc2)ccc2c3c(c(=O)oc12)CCCC3 (stereo not given) returned mIDH1 inhibitor 0.0%, A549 tox -0.6%, Nrf2 inh inconclusive, Nrf2 activator 0.4% and ELG1 DNA repair 14.6µM*.
COc1cc(C(=O)Nc2nc(OC)c(-c3ccccc3)c(OC)n2)cc(OC)c1OC was read as mIDH1 inhibitor 0.1%, A549 tox -2.7%, Nrf2 inh inconclusive, Nrf2 activator -0.6% and ELG1 DNA repair 9.2µM*.
CCN(CC)S(=O)(=O)c1ccc2c(c1)N(CC(=O)Nc1cccc(C#N)c1)C(=O)CO2 was read as A549 tox -7.9%, Nrf2 inh -2.0% and Nrf2 activator 3.5%.
`CCOCCSc1n[nH]c(=O)n1CCc1ccccc1` gave mIDH1 inhibitor -6.6%, A549 tox 3.8%, Nrf2 inh -21.1%, Nrf2 activator 0.1% and ELG1 DNA repair 4.1%.
Screening O=C(NCCO)c1ccc(-c2cnc3cccnn23)cc1 returned Nrf2 activator -1.1%.
Cc1cc(N2CCN(C(=O)c3ccco3)CC2)n2nc(-c3cccc(F)c3)cc2n1 was read as mIDH1 inhibitor 7.7%, A549 tox -12.3%, Nrf2 activator 3.2% and ELG1 DNA repair 16.4µM*.
CCN(CC)S(=O)(=O)c1ccc(N2CCCC2)c(NC(=O)c2nn(C)c(=O)c3ccccc23)c1 was read as mIDH1 inhibitor 0.5%, A549 tox 0.6%, Nrf2 inh -24.3%, Nrf2 activator 0.2% and ELG1 DNA repair 18.3µM*.
c1csc(-c2nc(-c3ccc(-c4ccon4)s3)no2)c1 was read as mIDH1 inhibitor -0.5%, A549 tox 2.4%, Nrf2 inh inconclusive, Nrf2 activator 5.62µM* and ELG1 DNA repair inconclusive.
`C/C(=N\Nc1cc(N2CCOCC2)nc(C)n1)c1cccc([N+](=O)[O-])c1` gave mIDH1 inhibitor 2.2%, A549 tox 11.5%, Nrf2 inh 17.1%, Nrf2 activator 7.1% and ELG1 DNA repair 14.6µM*.
Screening Cc1ccc(C)c(N2CCN(C(=O)CSCc3ccccc3Cl)CC2)c1 returned mIDH1 inhibitor 2.7%, A549 tox 3.9% and Nrf2 activator 4.6%.
O=C(c1ccc(S(=O)(=O)N2CCCCC2)cc1)N1CCN(c2ccccc2F)CC1 was read as mIDH1 inhibitor 3.4%, A549 tox 15.8%, Nrf2 inh -4.8%, Nrf2 activator 0.5% and ELG1 DNA repair -18.9%.

Assay outcomes as filed in PubChem BioAssay.
